DAX1 inh: inhibitors of human orphan nuclear receptor DAX1 (NR0B1). P51843. HEK293 Gal4-DAX1 luciferase reporter, luminescence. inhibition, % at 6.75 µM. actives 0.99% (n = 340,000). AID 504766;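 active means inhibition above the mean over all tested compounds plus 3 SD, cut at about 4.2% in these data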;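 further: 0% = DAX1-transfected cells with DMSO and 100% = empty-vector control cells with DMSO; inhibition shows as a rise in luminescence from relieved DAX1 repression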
Target sequence (P51843 207-470 limits assumed): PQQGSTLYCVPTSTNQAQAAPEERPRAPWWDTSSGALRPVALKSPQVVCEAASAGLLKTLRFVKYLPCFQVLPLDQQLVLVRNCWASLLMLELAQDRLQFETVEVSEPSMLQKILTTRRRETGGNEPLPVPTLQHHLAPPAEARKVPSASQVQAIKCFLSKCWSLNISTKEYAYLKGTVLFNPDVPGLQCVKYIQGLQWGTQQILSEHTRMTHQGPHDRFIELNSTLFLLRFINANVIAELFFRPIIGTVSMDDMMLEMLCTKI
AHR act: activators of human aryl hydrocarbon receptor. AID 2796. activation, % at 5 µM. actives 2.5% (n = 320,000). AHR-responsive luciferase reporter cells, luminescence; in the data active means activation above about 47%;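 further: 0% = vehicle wells and 100% = reference agonist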
HSF1 inh: HSF1 inhibition; NIH3T3-HGL HSE-luciferase, MG132-induced, luminescence 8 h; hits give low values; activity change, negative = inhibition, % at 7.5 µM (by protocol); actives 0.77% (n = 300,000); AID 2098;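 active means more than half of replicate wells show activity change below -50%, luminescence cut by over half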;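 further: luciferase reports HSF-1 transcriptional activity via heat shock element; 0% = median of DMSO wells and -100% = zero luminescence signal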
HSF1 activator: increases HSF-1 driven luciferase reporter signal | NIH3T3-HGL HSF-1 luciferase reporter, MG132, 8 h; 100% = twice DMSO control signal | activation, % at 9 µM | AID 504408 | actives 1.7% (n = 300,000);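 active means mean replicate activation of at least 50% with a set share of replicates each reaching 50%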;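 further: 0% = median of the neutral control wells and 100% = twice that signal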
HSP90 inh: inhibitors of HSP90 luciferase refolding in rabbit reticulocyte lysate; luciferase refolding luminescence, 3 h; inhibition, % at 5.6 µM; actives 0.91% (n = 290,000); AID 1789;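 active means inhibition above the screen-wide mean plus 3 SD, computed separately per campaign, cut at about 16% in these data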;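 further: 0% = DMSO wells and 100% = 60 µM geldanamycin wells; inhibitors lower the luminescence because luciferase stays unfolded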
GAA850 FXN act: activators of GAA850 frataxin (FXN) promoter; HEK293 lucGAA850 FXN promoter luciferase reporter, 24 h; percent of 10 µM SAHA response; AID 540364; actives 0.56% (n = 360,000); activation, % at 6 µM;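 active means activation above the average of all compounds screened plus 3 SD, cutoff fixed separately per campaign, cut at about 7.5% in these data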;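 further: 0% = DMSO wells and 100% = 10 µM SAHA wells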
* hit, by the source's call. Only some compounds are listed: those with a hit (about 5.9% of all), similar ones and a draw of the others.

CN(C)c1oc(/C=C/c2ccccc2)nc1C#N was read as DAX1 inh 1.6, AHR act 50.5*, HSF1 inh -8.0, HSF1 activator -3.1, HSP90 inh 0.8 and GAA850 FXN act 6.3.
Screening O=C(NCC1CCCO1)c1cc(-c2ccncc2)nc2ccccc12 (stereo unspecified) returned DAX1 inh -0.7 and GAA850 FXN act -0.8.
For COc1ccc(CCNC(=O)c2ccc(CS(=O)Cc3ccc(C)cc3)o2)cc1OC (stereo unspecified) the results were DAX1 inh -0.3, AHR act 1.2, HSF1 inh 11.0, HSF1 activator 7.3, HSP90 inh -2.2 and GAA850 FXN act 1.0.
Screening Cc1cccc(S(=O)(=O)N(C)C[C@H]2OCc3cn(nn3)CCCC(=O)N([C@@H](C)CO)C[C@@H]2C)c1 returned DAX1 inh 2.5 and GAA850 FXN act 0.4.
For Cc1c(Cl)cccc1NC(=O)CSc1sc2c(O)cc(=O)[nH]c2c1C#N the results were DAX1 inh 4.4*, AHR act 3.2, HSF1 inh 1.5, HSF1 activator 21.6, HSP90 inh -2.7 and GAA850 FXN act -0.2.
For C=CCC1(C(=O)NCCO)CCN(C(=O)OC(C)(C)C)CC1 the results were DAX1 inh -0.1, AHR act -0.4, HSF1 inh -84.5*, HSF1 activator -86.7, HSP90 inh 1.6 and GAA850 FXN act 1.1.
For Cc1nc2cc(NC(=O)Nc3ccc(Br)cc3)ccc2o1 the results were DAX1 inh 0.8, AHR act -0.7, HSF1 inh 18.9, HSF1 activator 58.3*, HSP90 inh -1.6 and GAA850 FXN act 0.6.
Screening OC(CNCc1ccco1)Cn1c2ccc(Br)cc2c2cc(Br)ccc21 (stereo unspecified) returned DAX1 inh 1.1, AHR act 0.4, HSF1 inh 22.6, HSF1 activator 61.2*, HSP90 inh -3.0 and GAA850 FXN act -0.9.
CCOc1ccc(OCC)c(NC(=O)CSc2nnnn2CC)c1 was read as DAX1 inh 4.3*, AHR act 11.7, HSF1 inh -1.8, HSF1 activator 2.4, HSP90 inh -3.4 and GAA850 FXN act -0.8.
`CCOc1cccc(/C=C2\NC(=S)N(c3ccccc3)C2=O)c1O` gave DAX1 inh 0.5, AHR act 25.0, HSF1 inh 81.9, HSF1 activator 102.1*, HSP90 inh -0.3 and GAA850 FXN act 1.7.
COc1ccc(S(=O)(=O)Nc2ccncc2)c(C)c1C was read as DAX1 inh -0.4, AHR act 2.2, HSF1 inh 28.7, HSF1 activator 59.9*, HSP90 inh -2.0 and GAA850 FXN act -0.9.
Screening Cc1nc2cc(NC(=O)CCS(=O)(=O)c3ccccc3)ccc2s1 returned DAX1 inh 3.7, AHR act 17.1, HSF1 inh 22.3, HSF1 activator 52.2*, HSP90 inh 5.4 and GAA850 FXN act 4.8.
Screening CC(=O)c1ccc(N(CC(=O)Nc2cc(C)on2)S(=O)(=O)c2ccc(C)cc2)cc1 returned DAX1 inh -1.1, AHR act 0.5 and GAA850 FXN act -0.5.
`C#Cc1ccc(NC(=O)C2(C)CCN2C(=O)CC(c2ccccc2)c2ccccc2)cc1` (stereo unspecified) gave GAA850 FXN act 0.6.
COC(=O)c1c(-c2ccsc2)sc2ccc(-c3cc(OC)c(OC)c(OC)c3)cc12 was read as DAX1 inh -1.6, AHR act 27.9 and GAA850 FXN act -0.3.
CCCNC(=O)C1(C)CCCN(C(=O)c2cc(F)cc(F)c2)C1 (stereo unspecified) was read as GAA850 FXN act 0.4.
`CCOC(=O)c1c(-c2ccc(C)o2)csc1NC(=O)CSc1nncs1` gave DAX1 inh -1.8, AHR act 15.4, HSF1 inh 80.3, HSF1 activator 95.5*, HSP90 inh 0.5 and GAA850 FXN act 1.8.
`NC(=O)N1N=C2/C(=C/c3ccccc3)CCCC2C1c1ccccc1` (stereo unspecified) gave DAX1 inh -1.3, AHR act 59.2*, HSF1 inh 0.0, HSF1 activator -10.3, HSP90 inh -1.5 and GAA850 FXN act -0.8.
For NC(=O)COc1ccc(/C=C2\C(=O)ON=C2c2ccccc2)cc1 the results were DAX1 inh -0.1, AHR act 4.9 and GAA850 FXN act -0.1.
CC1(c2cccc(Br)c2)NC(=O)N(CC(=O)Nc2cccnc2Cl)C1=O (stereo unspecified) was read as DAX1 inh -0.7, AHR act -2.7, HSF1 inh -5.2, HSF1 activator -1.5, HSP90 inh -3.3 and GAA850 FXN act 0.4.
COc1cccc(-c2nn(C)c3sc(C(=O)Nc4ccc5c(c4)OCCO5)cc23)c1 was read as DAX1 inh 1.8, AHR act 17.1, HSF1 inh 34.3, HSF1 activator 55.0*, HSP90 inh 2.2 and GAA850 FXN act 0.2.
`CCOC(=O)c1cc(-c2ccc(OC)cc2)n[nH]1` gave DAX1 inh 0.0, AHR act 3.5, HSF1 inh -8.5, HSF1 activator -11.6, HSP90 inh -4.8 and GAA850 FXN act 2.2.
Screening COc1ccc(N(C(=O)c2cccc([N+](=O)[O-])c2)S(=O)(=O)c2cccs2)cc1 returned DAX1 inh 5.1*, AHR act -1.3, HSF1 inh 7.2, HSF1 activator 23.9, HSP90 inh 0.1 and GAA850 FXN act 1.2.
Screening O=C1NC(=Nc2ccc(Cl)cc2)/C(=C/c2ccco2)S1 returned DAX1 inh 0.4, AHR act 8.5, HSF1 inh 6.3, HSF1 activator 30.2, HSP90 inh 0.2 and GAA850 FXN act -0.7.
For COc1ccc(C(=O)OCC(=O)NCc2ccco2)cc1OC the results were DAX1 inh -0.2, AHR act 2.6, HSF1 inh 4.2, HSF1 activator 5.9, HSP90 inh 2.1 and GAA850 FXN act -1.2.
O=[N+]([O-])c1ccccc1N/N=C\c1ccccc1F was read as DAX1 inh 0.4, AHR act 9.0, HSF1 inh 27.7, HSF1 activator 65.0*, HSP90 inh 1.2 and GAA850 FXN act 4.2.
For O=C(CN(C(=O)c1csnn1)c1ccc(F)c(Cl)c1)NCc1ccc(F)cc1 the results were DAX1 inh 0.5, AHR act -1.0, HSF1 inh 22.5, HSF1 activator 71.9*, HSP90 inh 2.7 and GAA850 FXN act -2.2.
COc1ccccc1/C=C1/C(=O)N(c2ccccc2)N=C1C was read as DAX1 inh 0.1, AHR act 5.5, HSF1 inh -2.1, HSF1 activator 16.0, HSP90 inh -0.7 and GAA850 FXN act 0.1.
Screening CCn1c(SCC(=O)NCCc2ccccc2)nnc1-c1ccco1 returned DAX1 inh -0.6, AHR act -1.0, HSF1 inh -2.7, HSF1 activator -18.9, HSP90 inh -0.3 and GAA850 FXN act 0.1.

Screens: PubChem, several laboratories
